Here are results for 4 molecules from PubChem BioAssay.

Assay [1] in a line: yeast TOR pathway RPL19A-GFP modulators, primary screen, cell-based, S. cerevisiae, multiplex flow cytometry (AID 1862; in the data active = percent of DMSO control GFP below about 86%;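 also: lower values mimic rapamycin by blocking the RPL19A rise seen in DMSO cells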). The note with it: S. cerevisiae RPL19A-GFP strain, flow cytometry fluorescence, 3 h; at 10 µM; stronger effect = lower value.
The nature of assay [2]: modulators of MEP2-GFP levels in yeast, primary screen, S. cerevisiae, multiplex flow cytometry (AID 1867;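 active = GFP response, as percent of the DMSO control, above the screen-wide mean plus 3 SD, about 139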;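 also: median GFP channel fluorescence of barcode-gated MEP2-GFP cells measured by flow cytometry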). The note with it: S. cerevisiae MEP2-GFP strain, 3 h, at 10 µM, stronger effect = higher value, 100% means same as DMSO wells. (A flow cytometer gives signals particle by particle.)
Assay [3] is described as follows: modulators of CIT2-GFP expression in yeast, primary screen, S. cerevisiae, GFP fusion, multiplex flow cytometry (AID 1870;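 active = percent response above a set limit, the screen-wide mean plus 3 SD, cut at about 130% in these data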;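 also: barcoded CIT2-GFP strain pooled with four other GFP strains with rapamycin as positive control; median GFP fluorescence per well over plate mean of DMSO wells so 100% = DMSO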). The following applies: 3 h, at 10 µM, stronger effect = higher value.
Assay [4] in a line: modulators of LAP4-GFP expression in yeast, primary screen, S. cerevisiae, multiplex flow cytometry (AID 1873;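 active = GFP signal, as percent of the solvent control, above the screen mean plus 3 SD, about 149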). The following applies: 3 h, at 10 µM, stronger effect = higher value.
Assay [5] in a line: modulators of AGP1-GFP expression in yeast TOR pathway, primary screen, cell-based, multiplex flow cytometry, S. cerevisiae (AID 1887;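 active = GFP signal above the screen-wide mean plus 3 SD, that is over about 124.5% of the solvent control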;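 also: AGP1-GFP fusion strain of S. cerevisiae within a five-strain barcoded multiplex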). The following applies: 3 h, at 10 µM, stronger effect = higher value.
Assay [6] can be described thus: inhibitors of CD8+ T cell-vesicle binding, pilot screen, LFA-1/ICAM-1 modulator project, MLPCN validation set, flow cytometry (AID 2523;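 active = response below a set limit, under 55% cells CD8-positive and vesicle-bound, and CD8 cells' 90th-percentile brightness under 279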;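 as to vesicle binding response: mean PE anti-B7-1 fluorescence of CD8+ cells relative to row control; 100% = QL9-loaded vesicles with DMSO vehicle in the same plate row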). The note with it: 2C mouse CD8+ T cells, at 7 µM, stronger effect = lower value; double positive events: measured here: CD8+/vesicle+ event percentage.
The target in assay [7] is Integrin beta-1 (Homo sapiens) + Integrin alpha-4 (Homo sapiens) (UniProt P13612+P05556). As to the kind of experiment: inhibition of HUTS-21 binding to VLA-4, pilot screen, VLA-4 allosteric modulator project, U937 cells, HUTS-21 mAb, flow cytometry, validation set (AID 2674;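 active = inhibition above 50%, about 3 SD of the validation set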;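 also: antibody binding induced by the VLA-4 ligand LDV present at three times its Kd; 0% = LDV ligand with antibody and no compound and 100% = antibody without LDV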). The note with it: HUTS-21 LIBS mAb binding, at 6.7 µM, stronger effect = higher value, binding induced by LDV ligand.

A short description of assay [8]: superoxide lowering in aged yeast cells, pilot screen, validation compound set (AID 2706;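 active = superoxide response below 65% of plate, a cut near 3 SD across the whole screen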;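 also: yeast exposed to compound for one week at 30 degrees C before staining; 100% = mean of all compound wells on the same plate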). The note with it: S. cerevisiae aging, superoxide DHE fluorescence; at 10 µM; stronger effect = lower value.
In assay [9] the target is Beta-adrenergic receptor kinase 1 (Homo sapiens) (UniProt P25098). As to the kind of experiment: GRK2 binders displacing RNA aptamer, biochemical, validation, human GRK2, bead flow cytometry (AID 488806;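 active = aptamer binding inhibition above 30%, about 3 SD of noise from non-fluorescent compounds; inactive = inhibition at or below 30%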). The following applies: bead-bound GRK2, FAM-aptamer displacement, at 10 µM, stronger effect = higher value.
The target of assay [10] is Beta-2 adrenergic receptor (Homo sapiens) (UniProt P07550). The experiment in a line: beta2AR agonists driving receptor internalization, pilot screen, cell-based, FAP fluorogen, flow cytometry, validation set (AID 504459;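 active = percent response above 42, roughly 3 SD of non-fluorescent test compounds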;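 also: agonist-driven loss of surface beta2AR via internalization measured by FAP dye flow cytometry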). The note with it: Am2.2-beta2AR cells, FAP surface receptor flow cytometry; at 10 µM; stronger effect = higher value.
The target in assay [11] is AP-2 complex subunit beta (Homo sapiens) (UniProt P63010). The experiment in a line: inhibitors of arrestin peptide binding to AP2, pilot screen, biochemical, validation set, GST-AP2 beads, flow cytometry (AID 504541;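 active = inhibition above 54%, about 3 SD of non-fluorescent compounds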;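 also: AP2 carries R879A mutation and is captured from E. coli lysate; bead-bound FITC arrestin peptide fluorescence measuring arrestin peptide binding to AP2; 0% = DMSO wells and 100% = excess unlabeled arrestin peptide control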). The following applies: FITC arrestin peptide, at 10 µM, stronger effect = higher value, AP2 beta2 appendage fragment, R879A mutant.
A short description of assay [12]: yeast V-ATPase proton transport modulators, S. cerevisiae, pHLuorin, HTS validation (AID 504600; in the data active = response above about 15%;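 also: plate controls were DMSO for no effect and reference compound for full effect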). The following applies: S. cerevisiae pHLuorin cytosolic pH, at 10 µM, stronger effect = higher value.
The test system of assay [13] is anti-desmoglein-3 scFv antibody binding to human DSG3. As to the kind of experiment: inhibitors of anti-DSG3 scFv binding to DSG3, pilot screen, biochemical, validation compound set, bead-based, flow cytometry (AID 588368).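 Also: signal is the median channel fluorescence of bead-bound GFP antibody.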 The note with it: Protein G beads, DSG3-Fc, scFv-GFP binding, at 10 µM, stronger effect = lower value.
Assay [14] is described as follows: inhibitors of fungal efflux pumps CDR1, CDR2, MDR1, pilot screen, validation compound set, multiplex, phenotypic (AID 588506;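 active = efflux inhibition above 0.42, the validation set average plus 4 SD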;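 also: Nile Red retained in cells so higher fluorescence means more efflux inhibition; 0 = negative control wells and 1 = enniatin B 25 µM full block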). The following applies: S. cerevisiae pump-expressing triplex, Nile Red efflux flow cytometry; at 10 µM; stronger effect = higher value; the pumps come from Candida albicans.
In assay [15] the target is ATP-binding cassette sub-family B member 6 (Homo sapiens) (UniProt Q9NP58). As to the kind of experiment: ABCB6 transporter inhibitors, pilot screen, K562-ABCB6 cells, flow cytometry, validation set (AID 588550;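 active = inhibition above the screen-wide mean plus 3 SD, about 51%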;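 also: 0% = DMSO wells and 100% = benzethonium chloride 70 µM positive control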). The following applies: K562-ABCB6 porphyrin accumulation, 1 h, at 10 µM, stronger effect = higher value.
The nature of assay [16]: promoters of myeloid differentiation in arrested cells, primary screen, cell-based, GFP/MAC1 double positive, flow cytometry, validation set (AID 588685;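 active = differentiation response of at least 50%, scaled between solvent and reference control, from cells with both markers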;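 also: compound exposure lasts four days before antibody staining and flow analysis; 0% = DMSO wells and 100% = 5 µM fulvestrant positive control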). The following applies: ER-HoxA9 marrow cells, stronger effect = higher value, normalized: vehicle 0, fulvestrant 100.

Records with an inconclusive call do not appear. Active and inactive are the calls of the source.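 The calls were made as follows, unless noted: active = binding below the plate cutoff, the plate median minus 3 SD, with a reading above zero; inconclusive = below the plate cutoff but reading exactly zero; inactive = the rest.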

Beta-adrenergic receptor kinase 1 (Homo sapiens), sequence (P25098 whole entry, looked up): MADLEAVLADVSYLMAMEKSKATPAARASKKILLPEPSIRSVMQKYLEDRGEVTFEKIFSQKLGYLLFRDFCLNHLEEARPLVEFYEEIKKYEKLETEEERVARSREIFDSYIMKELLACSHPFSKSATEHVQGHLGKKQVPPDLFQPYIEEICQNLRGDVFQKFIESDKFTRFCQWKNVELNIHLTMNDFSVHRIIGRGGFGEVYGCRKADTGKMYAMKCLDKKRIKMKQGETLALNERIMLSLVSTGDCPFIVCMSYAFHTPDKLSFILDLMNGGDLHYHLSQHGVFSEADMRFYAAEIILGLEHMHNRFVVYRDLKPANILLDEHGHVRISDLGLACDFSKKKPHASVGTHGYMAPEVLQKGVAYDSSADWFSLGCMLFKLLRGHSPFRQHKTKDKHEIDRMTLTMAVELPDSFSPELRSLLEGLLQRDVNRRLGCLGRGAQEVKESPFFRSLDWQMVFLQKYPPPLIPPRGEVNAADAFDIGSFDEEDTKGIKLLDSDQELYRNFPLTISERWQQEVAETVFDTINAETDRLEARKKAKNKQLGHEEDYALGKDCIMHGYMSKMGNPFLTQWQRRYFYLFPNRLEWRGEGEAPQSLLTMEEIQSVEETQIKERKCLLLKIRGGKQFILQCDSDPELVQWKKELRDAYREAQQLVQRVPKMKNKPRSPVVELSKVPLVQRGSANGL
Integrin beta-1 (Homo sapiens) + Integrin alpha-4 (Homo sapiens), sequence (P05556 whole entry, looked up): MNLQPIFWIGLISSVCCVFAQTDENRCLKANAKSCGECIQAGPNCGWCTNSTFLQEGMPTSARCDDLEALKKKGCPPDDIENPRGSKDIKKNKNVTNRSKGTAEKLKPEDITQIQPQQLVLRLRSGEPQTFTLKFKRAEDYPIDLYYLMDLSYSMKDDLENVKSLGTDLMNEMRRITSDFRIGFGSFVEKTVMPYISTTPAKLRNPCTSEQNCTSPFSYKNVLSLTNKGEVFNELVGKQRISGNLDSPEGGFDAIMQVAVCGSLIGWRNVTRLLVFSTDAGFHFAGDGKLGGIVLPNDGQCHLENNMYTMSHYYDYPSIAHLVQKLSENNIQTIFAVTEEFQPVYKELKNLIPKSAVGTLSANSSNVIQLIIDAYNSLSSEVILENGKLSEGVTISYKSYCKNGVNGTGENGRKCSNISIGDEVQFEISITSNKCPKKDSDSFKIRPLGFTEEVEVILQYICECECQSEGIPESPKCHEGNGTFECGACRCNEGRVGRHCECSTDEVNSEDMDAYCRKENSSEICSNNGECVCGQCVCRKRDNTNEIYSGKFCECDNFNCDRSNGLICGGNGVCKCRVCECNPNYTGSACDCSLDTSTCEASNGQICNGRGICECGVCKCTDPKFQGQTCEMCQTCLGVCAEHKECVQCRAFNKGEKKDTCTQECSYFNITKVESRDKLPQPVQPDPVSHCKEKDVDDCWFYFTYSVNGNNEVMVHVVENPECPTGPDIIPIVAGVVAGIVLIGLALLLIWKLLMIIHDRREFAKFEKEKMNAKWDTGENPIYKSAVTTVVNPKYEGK
Integrin beta-1 (Homo sapiens) + Integrin alpha-4 (Homo sapiens), sequence (P13612 whole entry, looked up): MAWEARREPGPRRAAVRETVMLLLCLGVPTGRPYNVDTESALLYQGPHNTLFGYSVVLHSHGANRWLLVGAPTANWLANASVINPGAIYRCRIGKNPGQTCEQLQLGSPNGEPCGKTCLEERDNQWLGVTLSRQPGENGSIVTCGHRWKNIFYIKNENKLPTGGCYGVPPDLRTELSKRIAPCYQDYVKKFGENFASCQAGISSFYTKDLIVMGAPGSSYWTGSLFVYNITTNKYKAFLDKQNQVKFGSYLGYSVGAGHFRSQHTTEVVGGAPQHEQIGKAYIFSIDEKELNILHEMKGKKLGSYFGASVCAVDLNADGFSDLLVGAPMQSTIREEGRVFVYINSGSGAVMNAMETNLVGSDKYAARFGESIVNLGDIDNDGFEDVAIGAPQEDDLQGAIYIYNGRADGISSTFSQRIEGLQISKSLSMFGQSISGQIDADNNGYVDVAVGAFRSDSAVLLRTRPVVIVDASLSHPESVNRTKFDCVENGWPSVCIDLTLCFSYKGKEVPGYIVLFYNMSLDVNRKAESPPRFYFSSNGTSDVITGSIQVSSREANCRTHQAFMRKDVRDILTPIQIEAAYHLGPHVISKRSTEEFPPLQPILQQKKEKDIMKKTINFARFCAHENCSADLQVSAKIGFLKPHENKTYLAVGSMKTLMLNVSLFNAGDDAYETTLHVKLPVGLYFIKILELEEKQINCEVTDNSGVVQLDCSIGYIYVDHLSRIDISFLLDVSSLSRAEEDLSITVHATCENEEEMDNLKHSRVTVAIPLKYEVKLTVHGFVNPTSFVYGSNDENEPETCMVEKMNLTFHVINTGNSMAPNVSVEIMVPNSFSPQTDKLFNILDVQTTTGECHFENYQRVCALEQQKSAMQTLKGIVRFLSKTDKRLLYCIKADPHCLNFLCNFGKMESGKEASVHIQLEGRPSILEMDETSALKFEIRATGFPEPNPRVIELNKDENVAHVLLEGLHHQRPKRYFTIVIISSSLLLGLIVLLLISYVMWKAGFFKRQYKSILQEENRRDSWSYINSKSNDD
ATP-binding cassette sub-family B member 6 (Homo sapiens), sequence (Q9NP58 whole entry, looked up): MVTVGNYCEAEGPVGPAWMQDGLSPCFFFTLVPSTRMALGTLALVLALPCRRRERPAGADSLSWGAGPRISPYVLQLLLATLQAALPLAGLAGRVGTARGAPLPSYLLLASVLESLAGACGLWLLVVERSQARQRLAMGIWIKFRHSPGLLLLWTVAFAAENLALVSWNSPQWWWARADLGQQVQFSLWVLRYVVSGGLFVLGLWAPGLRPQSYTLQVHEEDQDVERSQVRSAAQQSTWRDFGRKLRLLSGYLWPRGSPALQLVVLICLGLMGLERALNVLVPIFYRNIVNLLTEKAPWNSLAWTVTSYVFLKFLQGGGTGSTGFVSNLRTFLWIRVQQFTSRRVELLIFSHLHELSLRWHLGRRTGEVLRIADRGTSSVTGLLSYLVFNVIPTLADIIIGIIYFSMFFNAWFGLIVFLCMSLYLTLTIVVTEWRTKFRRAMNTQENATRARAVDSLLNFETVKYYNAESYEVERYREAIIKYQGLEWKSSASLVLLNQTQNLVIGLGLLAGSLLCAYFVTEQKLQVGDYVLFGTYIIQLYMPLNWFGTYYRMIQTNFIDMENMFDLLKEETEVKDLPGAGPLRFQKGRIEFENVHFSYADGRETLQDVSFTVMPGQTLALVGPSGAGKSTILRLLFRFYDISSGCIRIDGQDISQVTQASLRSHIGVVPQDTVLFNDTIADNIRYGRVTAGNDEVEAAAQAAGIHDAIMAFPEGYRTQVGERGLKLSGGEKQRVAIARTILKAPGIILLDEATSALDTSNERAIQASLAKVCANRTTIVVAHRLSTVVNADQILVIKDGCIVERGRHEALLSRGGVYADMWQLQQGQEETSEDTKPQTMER
AP-2 complex subunit beta (Homo sapiens), sequence (P63010 whole entry, looked up, the tested form may be a part, one chain of several): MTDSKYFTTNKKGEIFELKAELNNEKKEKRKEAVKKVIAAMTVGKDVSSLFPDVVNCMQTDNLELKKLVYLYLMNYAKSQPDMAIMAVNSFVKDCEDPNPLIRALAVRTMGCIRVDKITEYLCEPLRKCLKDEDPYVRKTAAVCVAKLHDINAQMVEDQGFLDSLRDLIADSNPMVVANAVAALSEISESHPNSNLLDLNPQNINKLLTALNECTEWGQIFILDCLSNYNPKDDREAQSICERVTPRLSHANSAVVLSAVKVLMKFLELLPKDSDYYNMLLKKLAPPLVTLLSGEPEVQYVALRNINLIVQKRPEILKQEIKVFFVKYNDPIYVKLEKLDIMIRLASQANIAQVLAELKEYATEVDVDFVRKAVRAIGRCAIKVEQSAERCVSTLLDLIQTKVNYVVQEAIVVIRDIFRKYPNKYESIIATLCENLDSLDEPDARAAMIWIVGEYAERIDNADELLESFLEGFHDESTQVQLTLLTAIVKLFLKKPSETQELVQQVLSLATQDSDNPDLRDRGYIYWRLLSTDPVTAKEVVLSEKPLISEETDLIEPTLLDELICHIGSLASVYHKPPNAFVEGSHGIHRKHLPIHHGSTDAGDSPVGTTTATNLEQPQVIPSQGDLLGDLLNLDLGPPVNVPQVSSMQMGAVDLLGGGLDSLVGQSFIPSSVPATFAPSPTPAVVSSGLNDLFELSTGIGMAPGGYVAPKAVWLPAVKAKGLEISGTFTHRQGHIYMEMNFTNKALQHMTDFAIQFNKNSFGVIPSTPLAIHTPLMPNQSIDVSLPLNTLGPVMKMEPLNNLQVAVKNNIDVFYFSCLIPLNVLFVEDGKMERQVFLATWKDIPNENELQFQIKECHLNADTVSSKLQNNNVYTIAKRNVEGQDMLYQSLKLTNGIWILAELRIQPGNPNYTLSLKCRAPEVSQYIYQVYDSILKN
Beta-2 adrenergic receptor (Homo sapiens), sequence (P07550 whole entry, looked up): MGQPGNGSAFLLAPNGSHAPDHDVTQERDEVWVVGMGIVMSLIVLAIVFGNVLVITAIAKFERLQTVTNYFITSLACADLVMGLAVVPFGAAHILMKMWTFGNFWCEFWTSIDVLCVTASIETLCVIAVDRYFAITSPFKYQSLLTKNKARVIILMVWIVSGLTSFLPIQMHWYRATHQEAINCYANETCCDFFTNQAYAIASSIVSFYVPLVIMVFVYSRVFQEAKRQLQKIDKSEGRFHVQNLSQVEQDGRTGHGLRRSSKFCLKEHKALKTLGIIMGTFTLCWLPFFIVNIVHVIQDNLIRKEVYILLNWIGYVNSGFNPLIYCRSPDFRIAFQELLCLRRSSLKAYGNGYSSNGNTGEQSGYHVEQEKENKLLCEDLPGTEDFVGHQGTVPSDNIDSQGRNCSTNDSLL

Turning to `N#C/C(=C/c1ccccc1)C(=O)NCc1ccccc1`, the percent of DMSO control GFP in assay [1] is 97.4% (inactive). Further, the GFP response vs DMSO is 108% (inactive) in [2] and 106% (inactive) in [4]. In assay [3], the percent response of DMSO control was 101% (inactive). For the same molecule, the GFP response, % of DMSO in [5] was 102% (inactive). The molecule further had a double positive events in assay [6] of 58%. Besides, the vesicle binding response in [6] was 197% (inactive). Besides, the values for the inhibition in assay [7], in assay [11] and in [15] were 7.76% (inactive), 8.66% (inactive) and 3% (inactive), respectively. Moreover, the superoxide response (% of plate) in assay [8] is 95.8% (inactive). In addition, the aptamer binding inhibition in [9] is 0% (inactive). The response is -0.74% (inactive) in assay [10] and -0.63% (inactive) in [12]. In assay [13], the binding (% of control) is 101% (inactive). In assay [14], the efflux inhibition (fraction of control) is -0.06 (inactive). In assay [16], the differentiation response was -18.4% (inactive).
Take `CCOc1ccc(C(=O)C(C)=O)c(OCC)c1`: the percent of DMSO control GFP in [1] was 101% (inactive). In addition, the GFP response vs DMSO in [2] is 99.7% (inactive); in [4], 100% (inactive). The percent response of DMSO control in assay [3] is 104% (inactive). Also, the GFP response, % of DMSO in [5] was 105% (inactive). The same molecule came in with a double positive events in assay [6] of 64.3%. In [6], the vesicle binding response was 211% (inactive). The inhibition is -1.09% (inactive) in [7], -2.17% (inactive) in assay [11] and 19% (inactive) in [15]. For the same molecule, in [8], the superoxide response (% of plate) is 105% (inactive). Moreover, the aptamer binding inhibition in [9] is 2% (inactive). Further, the response in assay [10] is -2.34% (inactive); in assay [12], 1.92% (inactive). For the same molecule, in assay [13], the binding (% of control) was 97% (inactive). Further, the efflux inhibition (fraction of control) in assay [14] was -0.02 (inactive). In assay [16], the differentiation response is -13.3% (inactive).
For `Nc1ccc(-c2nc3ncccc3o2)c(Cl)c1`, in assay [1], the percent of DMSO control GFP is 97.8% (inactive). The GFP response vs DMSO in [2] was 103% (inactive); in [4], 112% (inactive). For the same molecule, in assay [3], the percent response of DMSO control is 97.7% (inactive). Moreover, in assay [5], the GFP response, % of DMSO is 98.6% (inactive). The molecule further came in with a double positive events in [6] of 56.7%. In [6], the vesicle binding response was 243% (inactive). The results for the inhibition in assay [7], in assay [11] and in assay [15] were -15.4% (inactive), -5.26% (inactive) and 6% (inactive), respectively. Besides, in assay [8], the superoxide response (% of plate) is 118% (inactive). Moreover, in assay [9], the aptamer binding inhibition is 0% (inactive). Moreover, the response is 0.9% (inactive) in assay [10] and 61.4% (active) in assay [12]. Besides, the binding (% of control) in assay [13] is 103% (inactive). Also, the efflux inhibition (fraction of control) in assay [14] is 0.15 (inactive). Also, the differentiation response in assay [16] is 4% (inactive).
Regarding `O=C(Oc1ccccc1)Oc1ccc2c(c1)oc(=O)c1ccccc12`, the percent of DMSO control GFP in assay [1] is 96.3% (inactive). The GFP response vs DMSO in assay [2] was 126% (inactive); in assay [4], 90.2% (inactive). In addition, the percent response of DMSO control in [3] is 106% (inactive). For the same molecule, the GFP response, % of DMSO in assay [5] was 102% (inactive). Besides, the double positive events in assay [6] came to 60.1%. Further, the vesicle binding response in [6] is 230% (inactive). In addition, the inhibition is -6.15% (inactive) in [7], 4.7% (inactive) in assay [11] and 4% (inactive) in [15]. Besides, the superoxide response (% of plate) in assay [8] was 78.2% (inactive). The aptamer binding inhibition in [9] is 2% (inactive). The results for the response in assay [10] and in assay [12] were 4.41% (inactive) and 0.05% (inactive), respectively. Also, in [13], the binding (% of control) is 94.7% (inactive). Besides, the efflux inhibition (fraction of control) in [14] is 0.34 (inactive). In assay [16], the differentiation response is 8.19% (inactive).

The inhibition is the change of the read-out against control, counted positive when it falls.
